Six molecules from PubChem BioAssay can be followed below.

Results filed as inconclusive are left out. The source made the active and inactive calls.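 The calls were made as follows, unless noted: active = compound raises insulin release from rat beta cells at 5 mM glucose, no numeric limit stated; inactive = the rest.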

The AC50 is the concentration at which the activity in the assay is half-maximal.

Assay [1] in a line: stimulators of insulin release from INS-1E, primary screen, cell-based, 5 mM glucose, NPC library (AID 1117329). The following applies: rat INS-1E insulin secretion, at 10 µM, stronger effect = higher value.
Assay [2] is described as follows: growth inhibition of GSK3B-pretreated HCT116 cells – cell-based, CellTiter-Glo, 0.2 to 20 µM (AID 1117336;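 active = compounds lowering colon cancer cell viability after pretreatment blocking the GSK3B kinase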). The following applies: HCT116 viability after GSK3B inhibitor, at 20 µM, stronger effect = higher value.
Assay [3] in a line: inhibition of endothelial tube formation, primary screen, imaging, VEGF stimulated, CD31 staining, tube area, NPC library (AID 1117340;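 active = compound that reduces growth-factor-driven endothelial tube area in a mixed cell culture, no cutoff stated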). The following applies: VEGF-stimulated ADSC/ECFC co-culture, at 10 µM, stronger effect = higher value.
Assay [4] can be described thus: glucagon-like peptide 1 release enhancers, primary assay, NCI-H716 cell line, NPC library (AID 1117341;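 active = compound raises GLP1 secretion from the human gut endocrine cells, with no numeric limit stated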). The following applies: NCI-H716 cells, at 10 µM, stronger effect = higher value.
The nature of assay [5]: HCT116 colon cancer cell growth inhibition, primary screen, CellTiter-Glo luminescence, NPC library (AID 1117342;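 active = compounds that lower survival of HCT116 colon cancer cells in the luminescence readout, no numeric limit stated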). The following applies: at 20 µM (top of the series).
Assay [6] in a line: CellTiter-Glo luminescent readout of SW480 viability loss, NPC library primary (AID 1117343;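 active = compounds that lower viability of the colon cancer cells in the luminescence readout, with no numeric limit stated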). The following applies: CellTiter-Glo luminescence; at 20 µM (top of the series).
Assay [7] in a line: decreased DLD-1 cellular survival, CellTiter-Glo luminescent readout, NPC compound collection, primary HTS (AID 1117346;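 active = compounds that lower survival of DLD-1 colon cancer cells in the luminescence readout, no cutoff given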). The following applies: DLD-1 viability, CellTiter-Glo luminescence; at 20 µM (top of the series). On the technique in general: Cellular ATP, detected with luciferase, serves as a proxy for viable cell number.
The nature of assay [8]: modulation of C. elegans fzo-1 (AID 1259413; call rule not given here;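 also: fzo-1 mutant C. elegans worms in liquid wells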). The following applies: C. elegans fzo-1 modulator screen, mean read-out; stronger effect = higher value.
A short description of assay [9]: differential killing of epithelial or mesenchymal cells, primary screen, imaging, PC-3E GFP, TEM4-18 mCherry, co-culture (AID 1345086;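 active = compounds killing one labelled cell type while sparing the other, by normalised counts and ratio limits, not self-fluorescent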;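 as to all read-outs here: cells exposed to compound for 72 h before imaging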;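 as to red/green cell ratio (normalised): normalised mesenchymal count divided by normalised epithelial count so high means epithelial killing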). The following applies: imaging cell counts, at 1 µM; for red/green cell ratio (normalised): actives lie on both sides, counts scaled to control wells, 1 = unselective.
Assay [10] can be described thus: growth inhibition of DIPG glioma cells, dose response, cell-based, SU-DIPG-XVII, MIPE5.0, CellTiter-Glo, qHTS (AID 1347060; cut-off not given, nearly all actives have AC50 up to about 26 µM). The following applies: SU-DIPG-XVII viability, CellTiter-Glo ATP luminescence.
Assay [11] is described as follows: growth inhibition of DIPG glioma cells, dose response, cell-based, SU-DIPG-XIII, MIPE4.0, CellTiter-Glo, qHTS (AID 1347061; cut-off not given, nearly all actives have AC50 up to about 37 µM;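 also: cells exposed to compound for 48 hours before readout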). The following applies: SU-DIPG-XIII viability, CellTiter-Glo ATP luminescence.
Assay [12] in a line: growth inhibition of DIPG glioma cells, dose response, cell-based, JHH-DIPG-1, MIPE4.0, CellTiter-Glo, qHTS (AID 1347062; cut-off not given, nearly all actives have AC50 up to about 27 µM). The following applies: JHH-DIPG-1 viability, CellTiter-Glo ATP luminescence.
The nature of assay [13]: growth inhibition of DIPG glioma cells, dose response, cell-based, SU-DIPG-IV, MIPE4.0, CellTiter-Glo, qHTS (AID 1347063; cut-off not given, nearly all actives have AC50 up to about 30 µM;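 also: compound exposure lasted 48 hours before the viability readout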). The following applies: SU-DIPG-IV viability, CellTiter-Glo ATP luminescence.
The nature of assay [14]: growth inhibition of DIPG glioma cells, dose response, cell-based, SU-DIPG-XIII, MIPE5.0, CellTiter-Glo, qHTS (AID 1347064; cut-off not given, nearly all actives have AC50 up to about 23 µM). The following applies: SU-DIPG-XIII viability, CellTiter-Glo ATP luminescence.
The mark [15] stands for this setting: measured here: epithelial PC-3E GFP cell survival.
Where [16] appears, read: measured here: mesenchymal TEM4-18 mCherry cell survival.

With `CC(N)C12CC3CC(CC(C3)C1)C2` (configuration not stated), the insulin secretion stimulation in [1] was 11% (inactive). Also, the viability decrease in assay [2] is -3.4% (inactive). Moreover, the tube area decrease in assay [3] was 15.2% (inactive). For the same molecule, the GLP1 secretion stimulation in [4] is -0.1% (inactive). Also, the inhibition of viability in assay [5] is 7.6% (inactive). Besides, the viability decrease (inhibition) in [6] was 60.8% (active); in assay [7] it was 6.65% (inactive). Also, the mean signal in assay [8] was 212 (inactive). Further, the red/green cell ratio (normalised) in assay [9] was 0.95 (inactive). In addition, the normalised cell number was 1.11 in [9] (setting [15]) and 1.06 in [9] (setting [16]). Also, the molecule was classed as inactive in [10], in [11], in [12], in assay [13] and in assay [14].
As for `CNNCc1ccc(C(=O)NC(C)C)cc1`, in assay [1], the insulin secretion stimulation was 0.5% (inactive). In [2], the viability decrease is -8.6% (inactive). The tube area decrease in [3] was 0.7% (inactive). Moreover, the GLP1 secretion stimulation in [4] is -0.6% (inactive). Moreover, the inhibition of viability in assay [5] was -1.9% (inactive). Moreover, the viability decrease (inhibition) in [6] is 5.8% (active); in [7] it was -10.5% (inactive). The mean signal in assay [8] is 227 (inactive). For the same molecule, in assay [9], the red/green cell ratio (normalised) is 1.09 (inactive). Moreover, the normalised cell number in assay [9] (setting [15]) came to 0.95; in [9] (setting [16]), 1.03. In addition, the result in assay [10], in assay [11], in [12] and in [14] was inactive.
In the case of `NS(=O)(=O)c1cc(C(=O)O)c(NCc2ccco2)cc1Cl`, the insulin secretion stimulation in assay [1] is -2% (inactive). In addition, the viability decrease in assay [2] is -10.1% (inactive). Further, in assay [3], the tube area decrease is 13% (inactive). In addition, in [4], the GLP1 secretion stimulation is 0.9% (inactive). The inhibition of viability in [5] is -10.4% (inactive). In addition, the viability decrease (inhibition) in assay [6] was -18% (inactive); in [7], -1.6% (inactive). The mean signal in [8] is 263 (inactive). In addition, the red/green cell ratio (normalised) in assay [9] is 1.08 (inactive). In addition, the normalised cell number in [9] (setting [15]) stood at 1.05; in assay [9] (setting [16]), 1.14. In addition, in [11], the molecule was called inactive.
Regarding `Cc1ccnc2c1NC(=O)c1cccnc1N2C1CC1`, the insulin secretion stimulation in assay [1] was -1.6% (inactive). For the same molecule, the viability decrease in assay [2] is -14.3% (inactive). For the same molecule, the tube area decrease in [3] is -6.9% (inactive). Further, in [4], the GLP1 secretion stimulation is -2% (inactive). In addition, in [5], the inhibition of viability is 6.5% (inactive). For the same molecule, the figures for the viability decrease (inhibition) in assay [6] and in [7] were -13.1% (inactive) and 13.6% (inactive), respectively. The mean signal in assay [8] was 208 (inactive). Besides, in assay [9], the red/green cell ratio (normalised) is 0.79 (inactive). The normalised cell number in [9] (setting [15]) is 1.34; in assay [9] (setting [16]) it was 1.05. For the same molecule, the AC50 in [13] is 16.6 µM (active).
With `Cc1cn([C@H]2C=C[C@@H](CO)O2)c(=O)[nH]c1=O`, the insulin secretion stimulation in assay [1] was 4.4% (inactive). In addition, in [2], the viability decrease was -0.2% (inactive). In addition, the tube area decrease in assay [3] was -1.6% (inactive). Besides, the GLP1 secretion stimulation in assay [4] is -0.3% (inactive). Moreover, the inhibition of viability in [5] was 1.2% (inactive). Moreover, the viability decrease (inhibition) is -4.8% (inactive) in assay [6] and -8.9% (inactive) in assay [7]. Also, in assay [8], the mean signal was 233 (inactive). In addition, the red/green cell ratio (normalised) in assay [9] is 0.8 (inactive). Moreover, the normalised cell number in assay [9] (setting [15]) amounted to 1.35; in assay [9] (setting [16]) it was 1.09. In addition, the result in assay [11], in assay [12] and in [13] was inactive.
With `CN1CCC(=C2c3ccccc3CCc3sccc32)CC1`, the insulin secretion stimulation in [1] was 6.65% (inactive). In addition, the viability decrease in [2] is 47.1% (inactive). Further, in assay [3], the tube area decrease was 28.1% (inactive). Further, the GLP1 secretion stimulation in assay [4] is 5.3% (inactive). In addition, the inhibition of viability in [5] was 20.1% (inactive). The viability decrease (inhibition) in assay [6] was 103% (active); in [7], 26.9% (inactive). In addition, the mean signal in [8] was 277 (inactive). Further, the red/green cell ratio (normalised) in assay [9] was 0.85 (inactive). The normalised cell number in assay [9] (setting [15]) was 1.11; in assay [9] (setting [16]), 0.94. In addition, the result in assay [10] was inactive. Moreover, the AC50 in assay [11] is 16.6 µM (active).
